Measured values from PubChem BioAssay.

test: growth of efflux-deficient E. coli DRC39 – strain DRC39, OD650, 24 h, E. coli filamentation inducers, primary screen (AID 1178);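 note: growth measured as culture turbidity by optical density at 650 nm; test concentration not given here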; details: E. coli DRC39 acrAB, higher = more signal, called active from +8 up or from −8 down

z-score, inactive:
COC(=O)[C@@]1(Cc2ccc(OC)cc2)[C@H]2c3cc(C(=O)N4CCCC4)n(CCc4ccccn4)c3C[C@H]2CN1C(=O)c1ccccc1 -0.784
CC(=O)N1Cc2ccccc2C[C@@]2(N=C(c3ccc(OCCCO)cc3)O[C@H]2c2ccccc2)C1=O 1.62
CC(C)NC(=O)[C@@]1(c2ccc([N+](=O)[O-])cc2)CC(=O)N(C(C)C)[C@@H]1c1ccc(CO)cc1 0.423
CC(C)C(O)C1C=CC2C(=O)N(C)C(=O)C2N1N1CCCCC1 (stereo unspecified) -0.754
CCCC[C@@H]1C[C@H]1[C@@H](NC(=O)c1ccccc1)c1ccccc1 0.104
CCN(CC)c1ccc(N2CC=CC34O[C@@H]5/C=C\CCCOC(=O)C5[C@H]3C(=O)N(CCCO)[C@@H]4C2=O)cc1 (stereo partly specified) -0.438
COc1ccc(C(O)C2C=CC3C(=O)N(c4ccccc4)C(=O)C3N2Nc2ccccc2)c2ccccc12 (stereo unspecified) -1.05
O=[N+]([O-])c1ccc(C[n+]2ccc(CCCO)cc2)o1 -1.4
C[N+](C)(C)CCCCNC(=O)[C@H]1C[C@H]2C(=O)N3CCC[C@H]3C(=O)N2[C@H]1c1ccc(O)cc1 0.0346
COCCOC(=O)N1C(=O)[C@@]2(c3ccccc31)[C@H](C(=O)N1CCCCCCC1)[C@H]1C(=O)O[C@H](c3ccccc3)[C@H](c3ccccc3)N1[C@@H]2c1ccccc1OCCO -0.38
C=CCC(OC(C)=O)[C@@H]1[C@@H](N(Cc2ccc(-c3ccccc3)cc2)C(=O)c2ccc(C)cc2)c2cc(OCCCO)ccc2N1C(=O)Cc1ccc(OC)cc1 (stereo partly specified) -0.104
